Test results taken from ChEMBL document CHEMBL3988442, “University of Dundee, Small-Polar-MMV Screening Library” (2021).
About 13,000 (27%) of roughly 48,000 compounds showed an effect of 50% or more. The list shows a part of the results.

test system: Wolbachia pipientis; assay: Anti-Wolbachia Cell-Based Screen; type: functional; design: scale not given: in the data most compounds retested in dose-response had high values; conditions: 5 µM

Compound	Percent Effect
CS(=O)(=O)NCCC1CN(Cc2ccccc2F)CCO1 (configuration not stated)	-13.1%
c1ccc(-c2noc(C3CCN(CCCn4cncn4)CC3)n2)cc1	-0.715%
C=C(C)COc1cccc(CNCCc2nc(N)cc(O)n2)c1	6.733%
CC1(C)CNC(=O)c2nc(-c3nnn[nH]3)[nH]c2C1	23.12%
CCOCC(=O)N1C[C@H]2CN(CC3CC3)C(=O)[C@H]2C1	-26.93%
COCCN1CCO[C@@H]2CN(C(=O)COc3ccc(C)cc3)C[C@@H]2C1.O=C(O)C(F)(F)F	-10.88%
Cn1cnnc1C1CCN(C(=O)Cc2ccc3c(c2)OCCO3)CC1	14.42%
CCN(C)CC1CCN(C(=O)Nc2ccc(C)cc2)C1 (configuration not stated)	-10.96%
CCc1nc(C2CCCN(C(=O)C3=NN(CC)C(=O)CC3)C2)no1 (configuration not stated)	20.67%
COCCC1(CO)CCCN(Cc2ccc(C(F)(F)F)nc2)C1 (configuration not stated)	4.896%
Cc1ccnc(C(NC(=O)c2sc(C)nc2C)C2CC2)n1 (configuration not stated)	-13.48%
CN(Cc1ccco1)Cc1ccccc1CNC(=O)c1cnc[nH]1	-12.45%
COc1ccc(Cl)cc1NC(=O)N(C)CC(O)COCCOC(C)C (configuration not stated)	-8.214%
CN(C)CC(=O)N1CC(c2nn(C)c3nccnc23)C1	96.82%
O=C(O)C(F)(F)F.c1csc(CN2CCCn3cnc(COCC4CC4)c3C2)c1	-4.67%
CC(=O)c1ccc(N2CCCC(CO)(Cc3ccccc3C)C2)nc1 (configuration not stated)	-1.793%
COc1ccc2c(c1)C(C(=O)N(C)CCCc1cnn(C)c1)CC(=O)N2 (configuration not stated)	-51.57%
CCN(CC1CCCO1)C(=O)Nc1ccc(F)cc1OC (configuration not stated)	-0.9971%
COCCc1noc(CNC2CCSC2)n1 (configuration not stated)	7.087%
c1cc(-c2cnccn2)cc(-c2ccn(CCCN3CCCCC3)n2)c1	-2.928%
Cn1cnc2c(-c3cccnc3)nc(C3CCN(S(C)(=O)=O)CC3)cc21	-22.74%
CC(C)N(C)C(=O)C1=NOC2(CCN(C(=O)c3ccc(Cl)cc3)C2)C1 (configuration not stated)	-15.34%

Compound	Percent Effect
CCN(Cc1ccoc1)Cc1nc(COC)no1	-32.73%
CC(C)c1cc(NCC2(Cn3cccn3)CC2)nc(N)n1	7.043%
COc1ccc(C(=O)NCC(=O)N(Cc2ccsc2)C2CC2)cc1OC	-17.21%
Cc1c[nH]nc1C1CN(c2cnccn2)CCO1 (configuration not stated)	155.2%
CCC1=N[C@@]2(CC[C@@H]3CN(Cc4ccc(F)cc4)C[C@@H]32)C(=O)N1C.O=C(O)C(F)(F)F	103.7%
CNC(=O)[C@@H]1C[C@@H](N)CN1Cc1cc2cc(C)cc(C)c2[nH]c1=O	3.33%
O=C1NCc2ccccc2CC12CCCN(Cc1ccsc1)C2 (configuration not stated)	112.5%
Cc1noc(C)c1CN(C)Cc1csc(-c2ccc(F)cc2)n1	17.5%
Cc1cnc(N2Cc3cnn(Cc4ccc(F)cc4)c3C2)nc1N(C)C	15.57%
CC[C@@H](c1ccccc1)n1c(CN)n[nH]c1=O	112.8%
Cc1noc(C)c1NC(=O)Cn1cc(Br)ccc1=O	-4.213%
NC(=O)c1cnn2c1NCC(CNCC1(c3ccccc3)CCCC1)C2 (configuration not stated)	95.13%
CCCC(=O)N1CCc2c(CNS(C)(=O)=O)cncc2C1.Cl	100.5%
CCC(NCc1ccccc1C)c1ccccc1OCC(=O)NC (configuration not stated)	-1.01%
CCn1cc(CN2CCC(c3nnc(CN(C)C)n3CC)CC2)cn1	-1.722%
CCc1noc(CN(CC(=O)N2CCCCC2)c2cccc(C)c2)n1	13.21%
Cc1n[nH]c(C)c1CNC(=O)NC1CCCN(c2ccccc2F)C1 (configuration not stated)	-5.16%
N#Cc1cn(C2CC2)c(=O)n(Cc2cc(-c3cccs3)on2)c1=O	15.09%
Cc1ccc(CNC(=O)c2nc3c(o2)CN(c2ncccn2)C3)o1	-19.04%
O=C(c1cc(-c2ccco2)nc2c(Cl)cccc12)N1C[C@H]2CNC[C@H]2C1	10.23%
O=C(NCc1ccccc1)NCC(O)c1cccc(F)c1 (configuration not stated)	95.34%
COc1ccccc1OCc1cc(C(=O)N2CC=CC2C(C)C)n[nH]1 (configuration not stated)	-7.003%

Compound	Percent Effect
Cn1cc(CC(=O)N2CCOC(c3nc(C(C)(C)C)n[nH]3)C2)cn1 (configuration not stated)	-9.292%
O=C([C@H]1CCCO1)N1CCc2ncnc(C3CC3)c2CC1	109.2%
O=C(CC1CC1)NCc1cn2c(n1)CN(Cc1nccs1)CC2.O=C(O)C(F)(F)F	17.65%
Cc1cc(CS(=O)(=O)C(C)c2ccc(F)cc2)on1 (configuration not stated)	-4.028%
Cc1noc(C)c1CN1CC[C@H]2OCC[C@@H](C(=O)NCC3CC3)[C@H]2C1.O=C(O)C(F)(F)F	-0.6103%
CCCn1ncc(C(=O)N2CCN(C3CCSCC3)CC2)c1C	7.373%
CN1CC(=O)N(c2cccc(F)c2)CC12CCN(Cc1ccncc1)C2.O=C(O)C(F)(F)F.O=C(O)C(F)(F)F (configuration not stated)	-24.86%
COc1cccc(CC2CCCN2CCCO)c1 (configuration not stated)	13.01%
Cc1cc(Cl)c(C)c(S(=O)(=O)N2CCN(Cc3ccccn3)CC2)c1Cl	101.6%
Cc1nnc(CN2CCN(C(C)c3nc(C4CC4)no3)CC2)o1 (configuration not stated)	96.71%
CN(C(=O)OC(C)(C)C)C1CCN(C(=O)c2cc(Cl)c[nH]2)C1 (configuration not stated)	3.471%
C/N=C1\c2cc3cc(OC)ccc3n2CCN1C.Cl	97.02%
O=C(CSc1ncccn1)N1C[C@H]2CC[C@@H]1CN(Cc1ccncc1)C2	-5.142%
c1coc(CN2CCc3onc(Cn4ccnc4)c3C2)c1	-8.337%
c1cc(-c2nnc([C@H]3CCN(C4CCCCC4)C3)o2)ccn1	-11.18%
Cc1cc(N2CCC3(CCC(=O)N(CC4CC4)C3)CC2)ncn1	3.21%
Cc1nn(C)c(Cl)c1C1CCCN1C(=O)c1cc(C2CC2)on1 (configuration not stated)	102.8%
Cc1ccc2c(c1)CN(C(=O)c1cnc(C)cn1)C(CN(C)C)CO2.Cl (configuration not stated)	102.7%
c1nc2c(c(N3CCOC(Cn4cncn4)C3)n1)CCC2 (configuration not stated)	-6.426%
COC(=O)CCNC(=O)c1ccc(NC(=O)N(C)CC(C)(C)C)cc1	28.42%
O=C(NCCN1CCCCC1)c1scnc1Cl	1.584%
O=C(c1ccc(Cl)cc1)N1CCC(N2CCNC2=O)CC1	109.7%

Compound	Percent Effect
OCCC1CN(c2nc(-c3cccnc3)nc3c2CCNCC3)CCO1 (configuration not stated)	-11.64%
CCC(C)(NCc1cccc(NC(C)=O)c1)c1nc(C)cs1 (configuration not stated)	-6.571%
O=C(NCCC1=CCCCC1)c1n[nH]c2c1CCCC2	109.4%
O=C(NCC(F)F)N1CCC(n2ccc(C(F)(F)F)n2)CC1	4.357%
Cc1ccc(F)c(S(=O)(=O)N2CCCC2c2ccncc2)c1 (configuration not stated)	113.4%
O=C(NCCn1nc2ccccn2c1=O)c1cc(-c2ccccc2)[nH]n1	1.619%
CCc1ncc2c(n1)CN(C(C(N)=O)c1ccccc1)CC2 (configuration not stated)	-0.2058%
COCCN1CCN(C(=O)c2ccc(COC)o2)[C@H]2CS(=O)(=O)C[C@H]21	7.213%
CCCn1cc(C(=O)N2CCCC(c3nccn3CCOC)C2)c(C)n1 (configuration not stated)	0.1706%
O=c1[nH]c(NCc2cccc(OC(F)F)c2)nc2c1CCNC2	-5.963%
Cc1cc2cc(C(=O)N3C[C@H](O)[C@]4(CCCO4)C3)ccc2o1	113.6%
CC(C)NC(=O)C1CN(Cc2cccs2)Cc2ccnn2C1 (configuration not stated)	-1.449%
Cc1nn(-c2ccccc2Cl)c(C)c1CCC(=O)O	123.4%
Cc1ncc(C(=O)NCCOc2ccccc2F)c(C)n1	-10.65%
O=C(c1nc(=O)[nH][nH]1)N1CCCCCC1	-25.91%
COCCCn1ccc(NC(=O)NCCCNc2ccccc2)n1	-2.159%
COCC1c2c(cnn2CC2CC2)CCN1Cc1ccc(C)o1.O=C(O)C(F)(F)F.O=C(O)C(F)(F)F (configuration not stated)	107.5%
CC(=O)N(c1ccc(C)cc1)c1nc(CN2CCCC(C)C2)cs1 (configuration not stated)	4.19%
CC(C)Cc1cn(C2CCN(C(C)CCn3cccn3)CC2)nn1 (configuration not stated)	2.161%
CN(C(=O)c1ccncc1Cl)c1ccccc1S(C)(=O)=O	-0.2522%
c1ncn(Cc2ccc(CNCc3ccc4c(c3)OCCO4)cc2)n1	118.2%
CCc1cc(N(C)Cc2nonc2C)nc(N(C)C)n1	93.32%

Compound	Percent Effect
CC(C)CN1CC[C@@H]2[C@@H]1CCN2S(=O)(=O)c1cccs1.O=C(O)C(F)(F)F	-11.08%
CS(=O)(=O)N1CCC2(CC1)COC(COc1cccnc1)C2.O=C(O)C(F)(F)F (configuration not stated)	-9.864%
Cn1cccc1C(=O)NCc1cn2c(n1)CN(S(=O)(=O)C1CC1)CC2	-2.289%
O=C(NCc1ccnc(O)c1)NCC1CCCC1	-3.505%
CN(C)C1COC2(CCN(S(=O)(=O)c3ccc(F)cc3)CC2)C1.O=C(O)C(F)(F)F (configuration not stated)	-7.314%
CCC(=O)N1CCC(Oc2ccc(C(=O)NCCN(C)C)cc2Cl)CC1	19.63%
Cc1cnn(CCNCc2nccn2Cc2ccccc2)c1	6.467%
Cn1ncc(NCc2cccc(COC(C)(C)C)c2)c(Cl)c1=O	-1.578%
CC(=O)N1CCCN(C(=O)NCc2ccccn2)CC1	-1.258%
Cc1cc(C[C@@H]2CCC[C@H]2NCc2ccccc2F)on1.O=C(O)CC(O)(CC(=O)O)C(=O)O	109.7%
Cc1nc(CN(C)C2CCN(CCc3ccc4c(c3)CCO4)C2)no1 (configuration not stated)	131.2%
COc1ccc(F)cc1CSCC(=O)N(C)C1CC1	-12.98%
CCc1nccn1-c1cncc(C2CCCN2CC(=O)N2CCCC2)n1 (configuration not stated)	115.3%
O=C(O)C(F)(F)F.O=C(c1ccccn1)N1CCC2(CCCN(c3nncs3)C2)C1 (configuration not stated)	-19.65%
O=C(NCCCOC1CCOC1)NC(C1CC1)C1CC1 (configuration not stated)	-5.056%
COCCN1CCN(C(=O)N2CCCC2)Cc2ccc(C)nc21.O=C(O)C(F)(F)F	6.866%
Cc1ccc(OCc2nc(CNCC3CN(C)CCO3)cs2)cc1 (configuration not stated)	109.6%
CCN1CC(C(=O)N2CCC(Oc3ccccc3Cl)CC2)CC1=O (configuration not stated)	19.99%
O=C(NCc1csc(Br)c1)c1ccncc1	3.838%
